OPRM1-OPRD1 ag: OPRM1-OPRD1 heterodimerization agonism. P35372+P41143. cells, luminescence. activation, % at 9.3 µM. 340,000 tested, 0.3% active; in the data active means activation above about 18%
OPRM1-OPRD1 inv: inverse agonists of human mu-delta opioid receptor heterodimerization. inhibition, % at 9.3 µM. cell-based MOR-DOR heterodimer luminescence, inverse agonism. 340,000 tested, 0.21% active; in the data active means inhibition above about 22%, passing the limit was not always enough
HTR5A ag ctr: counter-screen for OPRM1-OPRD1 agonists: human HTR5A agonism; P47898; HTR5A agonist assay, luminescence, cell-based; activation, % at 9.3 µM; 340,000 tested, 0.61% active; in the data active means activation mostly above about 9.5%, no sharp cut-off; inactive means mostly below about 7.6%
Target sequence (P47898 whole entry, looked up): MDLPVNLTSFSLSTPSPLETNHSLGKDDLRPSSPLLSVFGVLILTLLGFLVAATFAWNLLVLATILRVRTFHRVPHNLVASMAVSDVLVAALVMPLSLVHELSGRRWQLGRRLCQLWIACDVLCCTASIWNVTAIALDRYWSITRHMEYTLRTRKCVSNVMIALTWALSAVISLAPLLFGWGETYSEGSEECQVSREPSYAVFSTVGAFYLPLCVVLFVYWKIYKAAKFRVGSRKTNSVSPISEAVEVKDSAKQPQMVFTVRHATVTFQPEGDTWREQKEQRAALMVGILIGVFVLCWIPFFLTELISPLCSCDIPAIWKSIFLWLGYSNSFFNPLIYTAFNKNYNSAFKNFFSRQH
HTR5A inv ctr: counter-screen for OPRM1-OPRD1 inverse agonists: human HTR5A inverse agonism; 340,000 tested, 0.083% active; HTR5A cell line, luminescence; inhibition, % at 9.3 µM; in the data active means inhibition mostly above about 23%, no sharp cut-off; inactive means mostly below about 18%
Of the large screens only hits and unclear results are named; the others gave an inactive call. Most compounds without a hit are left out; they make up all but 1.1% or so of the library.

COc1ccc(N2C(=O)c3ccccc3NC2c2ccc(NC(C)=O)cc2)c(OC)c1 (configuration not stated)	none
CCCC(=O)NC(c1cccs1)c1cc([N+](=O)[O-])c2cccnc2c1O (configuration not stated)	none
CCOC(=O)c1c(NC(=O)CSc2nc3ccc(C)cc3[nH]2)sc2c1CC(C)(C)NC2(C)C	none
Oc1ccc2ccccc2c1-c1sc(Nc2ccccc2)n[n+]1-c1ccc(F)cc1	none
CCCCN1CC(COCc2ccccc2)Oc2cccc(Oc3cc(C)c(C)c(C)c3)c2S1(=O)=O (configuration not stated)	none
CCCc1nc2ccc(NC(C)=O)cc2c(=O)n1Cc1ccc(Cl)cc1	HTR5A ag ctr 10.2
COc1ccc(C2=NN(C(=O)CSc3ncccn3)C(c3ccc(C)cc3)C2)cc1 (configuration not stated)	none
CCN(CC(=O)Nc1c(F)cccc1F)C(=O)CC1CCCC1	HTR5A ag ctr 10.5
C/C(=N/NS(=O)(=O)c1ccc(F)cc1)c1ccncc1	HTR5A ag ctr 11.3
COCCN1C=C2C(=O)C(C)(OC(=O)c3cccs3)C(=O)C=C2C=C1CCCC(=O)OC (configuration not stated)	HTR5A ag ctr 14
COC(=O)CNC(=O)Cn1c(=O)n(Cc2ccc(F)cc2)c(=O)c2sccc21	HTR5A ag ctr 11.3
Cc1cc(OC(C)C(=O)NCC2CCCO2)cc(C)c1Cl (configuration not stated)	HTR5A ag ctr 10.7
Cc1ccc(C(=O)O)cc1NC(=S)NC(=O)c1ccc(-c2ccc(Cl)cc2)o1	HTR5A ag ctr 12
O=c1[nH]c2cnn(-c3ccccc3)c2c(=O)n1O	none
COc1ccc(CC(=O)OCc2cc(=O)n3cc(Br)ccc3n2)cc1OC	none
COc1ccc(C2C(C#N)=C(N)Oc3c2c(C)nn3-c2ccccc2)cc1Cn1nc(C)c([N+](=O)[O-])c1C (configuration not stated)	HTR5A ag ctr 14
O=C1c2[nH]nc(-c3ccccc3O)c2C(c2cccc(Cl)c2)N1Cc1ccco1 (configuration not stated)	HTR5A ag ctr 14
Nc1nc(Nc2ccccc2)nc(NC2CCCCC2)c1[N+](=O)[O-]	none
COCCNC(=O)Cn1c(=O)oc2cc(S(=O)(=O)N3CC(C)CC(C)C3)ccc21 (configuration not stated)	none
CCOC(=O)c1nnn(CC(=O)N2N=C(c3ccccc3)CC2c2ccccc2)c1C(=O)OCC (configuration not stated)	none
Cn1c(-c2ccc(-c3ccccc3)cc2)c[nH]c1=S	OPRM1-OPRD1 inv 41.0, HTR5A inv ctr 45.9
CC1=C/C(=N\OS(=O)(=O)c2ccccc2)C(C(C)C)=CC1=O	OPRM1-OPRD1 ag 186.1, HTR5A ag ctr 19.8
CC1Cc2ccccc2N1C(=O)COC(=O)c1cccnc1Cl (configuration not stated)	HTR5A ag ctr 11
Oc1ccc(CNc2ccccc2)c2cccnc12	none
O=C(CSC1=NCCS1)c1ccc(Cl)cc1	HTR5A ag ctr 11
Cn1cccc1/C=C(/C#N)C(N)=S	OPRM1-OPRD1 inv 37
CCOC(=O)C1(CCCc2ccccc2)CCN(C(=O)CCc2cnn(C)c2)CC1	none
Cc1nc2c(C(=O)N3CCOCC3)cnn2c(C)c1Cc1ccc(Cl)cc1	HTR5A ag ctr 12
COc1ccc(CNC(=O)C(=O)NCC2OCCN2S(=O)(=O)c2ccc(F)cc2)cc1 (configuration not stated)	none
C/C=C(\C)CN1CCC(n2nccc2NC(=O)CCOc2ccccc2)CC1	none
CC(C(=O)NC1CCCc2ccccc21)N1C(=O)C2CCCCC2C1=O (configuration not stated)	none
CC(=O)Nc1ccc(S(=O)(=O)NN=Cc2ccc(Cl)c(Cl)c2)cc1	HTR5A ag ctr 11.8
CSc1ccc(/C=C/C(=O)OCC(=O)c2ccc[nH]2)cc1	HTR5A ag ctr 13
O=C(NNS(=O)(=O)c1ccccc1)c1cccc([N+](=O)[O-])c1	none
N#CNC(=Nc1ccccc1)SCc1ccc(C(=O)O)cc1	none
Cc1noc(C)c1NC(=O)Nc1ccc2c(c1)C(=O)N([C@H](C)CO)C[C@H](C)[C@@H](CN(C)C(=O)Nc1ccc3c(c1)OCO3)O2	none
O=S(=O)(c1ccc(Cl)cc1)N(CCCN1CCOCC1)Cc1cccs1	HTR5A ag ctr 11
CCN(CC)S(=O)(=O)c1ccc(N2CCN(C)CC2)c(NC(=O)c2cc(=O)c3ccccc3o2)c1	none
O=C(Cn1c(=O)n(-c2ccc(F)cc2)c(=O)c2sccc21)NC1CCCCC1	HTR5A ag ctr 12.2
COC(=O)c1cc(NS(=O)(=O)c2ccc(N3CCOCC3)c(NC(C)=O)c2)cc(C(=O)OC)c1	none
COc1ccc(-c2cc(C3CCN(c4cc(Cl)nc(N)n4)CC3)[nH]n2)cc1	none
COCCN(C(=O)c1ccc2c(c1)C(=O)N(c1ccccc1Cl)C2=O)c1c(N)n(CC(C)C)c(=O)[nH]c1=O	none
O=C(Nc1ccc2c(c1)OCO2)C1COc2ccccc2O1 (configuration not stated)	none
CCN(C(=O)c1ccc2c(c1)OCO2)C12CC3CC(CC(C3)C1)C2	none
Cc1c(Cl)ccc2c(C(O)CBr)cc(-c3ccccc3)nc12 (configuration not stated)	none
CCN(CC)S(=O)(=O)c1ccc(OC)c(NC(=S)Nc2ccc(C)c(C)c2)c1	none
Cc1cccc(NC2=C/C(=N/S(=O)(=O)c3cccs3)c3ccccc3C2=O)c1	none
CCNC(=O)c1cccc(NC(=O)c2cc(C3CC3)nc3c2cnn3C(C)C)c1	none
CC[C@@H](C(=O)[C@@H](C)[C@@H](O)[C@H](C)CCc1ccc(C)c(O)c1C(=O)O)[C@H]1O[C@](CC)([C@H]2CC[C@](O)(CC)[C@H](C)O2)C[C@@H]1C	OPRM1-OPRD1 ag 102, HTR5A ag ctr 40
Cc1cc(-n2c(C)cc(C(=O)CSc3nncn3C(C)C)c2C)no1	none
CCOC(=O)N1CCN(c2ncnc3c2[nH]c2ccc(OC)cc23)CC1	none
CC(NCC(O)COc1ccccc1)C1COc2ccccc2O1 (configuration not stated)	HTR5A ag ctr 11.6
Cc1ccc2nc(-c3ccccc3)cc(C(=O)Nc3cccnc3)c2c1	HTR5A ag ctr 13
O=C(CN(C1CCCCC1)S(=O)(=O)c1ccc(F)cc1)NCC1CCCO1 (configuration not stated)	HTR5A ag ctr 16.8
O=C(Nc1ccccc1N1CCCCC1)c1ccc(-c2cccc(Cl)c2)o1	none
Cc1ccc(S(=O)(=O)N2CCC(C(=O)N/N=C/c3cccnc3)CC2)cc1	none
O=C(CN(C1CCCCC1)S(=O)(=O)c1ccccc1)NCC1CCCO1 (configuration not stated)	none
O=C(OCc1nnc(-c2ccc(Cl)cc2)o1)c1ccc(O)cc1	none
N#Cc1ccc(CN2CCN(C(=O)c3ccc(S(=O)(=O)NCc4ccco4)cc3)CC2)cc1	HTR5A ag ctr 12
c1ccc(CNc2nc(NCc3ccccc3)c3ccccc3n2)cc1	OPRM1-OPRD1 ag 40, HTR5A ag ctr 19
Cc1onc(-c2ccccc2)c1C(=O)NNC(=S)NC(=O)/C=C/c1ccccc1	none
Cn1c(CC(=O)NNC(=O)c2ccc(F)cc2Cl)nc2ccccc21	none
CCOc1ccccc1OCCC(=O)OCC(=O)Nc1c(C)nn(-c2ccccc2)c1C	none
O=C(NCc1ccccc1Cl)c1ccc(S(=O)(=O)N2CCCC2)cc1	HTR5A ag ctr 11
Cc1[nH]n(-c2ccccc2)c(=O)c1C=NCCc1ccccc1	none
Cc1cccc(NC(=O)C2(C)CC3c4ccccc4C2c2ccccc23)c1 (configuration not stated)	HTR5A ag ctr 10.3
CCOc1ccc(NC(=O)c2cc(OC)nc3ccccc23)cc1	HTR5A ag ctr 12
O=C(CSc1nc(-c2ccccc2)cs1)Nc1nccs1	HTR5A ag ctr 10.8
CCN(CC(=O)Nc1ccc(NC(C)=O)cc1)C(=O)COc1ccc(C(=O)c2ccccc2)cc1	none
C=CCNC(=S)N/N=C(\C)c1ccccn1	OPRM1-OPRD1 inv 34.6
CC(=O)N1N=C(c2ccccc2)CC1c1cccc([N+](=O)[O-])c1 (configuration not stated)	none
